Active and inactive are the calls of the source.

Assay [1] in a line: binders of probe aFSTL3 on microarray, primary screen, stem cell growth factor project, biochemical, small-molecule microarray, fluorescence 635/667 (AID 1064).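 Note: measures binding of the biotinylated anti-FSTL3 antibody to printed compounds.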 As to conditions: higher = more signal.
Assay [2] in a line: binders from COS7 lysate, DM2A8 probe, primary screen, torsin A project, cell lysate, small-molecule microarray, fluorescence 635/667 (AID 1065). As to conditions: higher = more signal, COS7 lysate expressing mutant human TOR1A.
The nature of assay [3]: binders of probe aFGF2 on microarray, primary screen, stem cell growth factor project, biochemical, small-molecule microarray, fluorescence 635/667 (AID 1067).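 Note: measures binding of biotinylated aFGF2 protein to printed compounds on slides; z-score merges feature fluorescence and signal-to-noise across triplicate slides.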 The following applies: higher = more signal.
Assay [4] in a line: binders of probe aFGF10 on microarray, primary screen, stem cell growth factor project, biochemical, small-molecule microarray, fluorescence 635/667 (AID 1071).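 Note: score merges 667 nm spot intensity and signal to noise from triplicate slides.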 As to conditions: higher = more signal.
Assay [5] deals with Neurogenic locus notch homolog protein 2 (Homo sapiens) (UniProt Q04721). The experiment in a line: Notch2 binders on small-molecule microarrays, primary screen, biochemical, small-molecule microarray, 635 nm fluorescence, stem cell growth factors (AID 1073). As to conditions: Notch2 binding, higher = more signal.
In assay [6] the target is Pro-neuregulin-1, membrane-bound isoform (Homo sapiens) (UniProt Q02297). Description: NRG1 binders on small-molecule microarrays, primary screen, psychiatric disease protein project, biochemical, small-molecule microarray, fluorescence 635/667 (AID 1075).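 Note: score combines 667 nm spot fluorescence with signal to noise.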 The following applies: NRG1 binding, 635 nm fluorescence, higher = more signal.
Assay [7] concerns Neuregulin-1 EGF-like domain. Description: binders of neuregulin-1 EGF-like domain, primary screen, biochemical, small-molecule microarray, 635 nm fluorescence (AID 1081).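 Note: binding of the protein to compounds printed on small-molecule microarray slides.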 The following applies: small-molecule microarray binding, higher = more signal.
A short description of assay [8]: FRG1 promoter luciferase signal modulators, primary screen, FRG1 inhibition for FSHD, cell-based, C2C12 myotubes, firefly/Renilla luciferase, luminescence (AID 1084). As to conditions: higher = more signal, called active from +8 up or from −8 down.
Assay [9] is described as follows: binders of probe aFST on microarray, primary screen, stem cell growth factor project, biochemical, small-molecule microarray, fluorescence 635/667 (AID 1086).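 Note: score merges 667 nm fluorescence with signal-to-noise of each printed compound spot.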 The following applies: higher = more signal.
Assay [10] can be described thus: binders of probe aHhip on microarray, primary screen, stem cell growth factor project, biochemical, small-molecule microarray, fluorescence 635/667 (AID 1087).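 Note: score merges spot fluorescence at 667nm with spot signal to noise ratio.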 As to conditions: higher = more signal.
Assay [11] has as its system PRMT1 (protein arginine N-methyltransferase 1). The experiment in a line: PRMT1 binders on small-molecule microarrays, primary screen, biochemical, small-molecule microarray, 635 nm fluorescence (AID 1088).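 Note: binding of Prmt1 protein to compounds spotted on small-molecule microarray slides.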 As to conditions: small-molecule microarray binding, higher = more signal.
A short description of assay [12]: yeast growth modulation, basal conditions, primary screen, YJM789 clinical isolate, OD600, 24 h (AID 1089).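 Note: growth of clinical yeast isolate S. cerevisiae YJM 789 seeded 1000 cells per well; test concentration not given here.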 As to conditions: S. cerevisiae YJM789 growth, higher = more signal, called active from +8 up or from −8 down.
Assay [13] is described as follows: fission yeast growth modulation, primary screen, strain 972, OD600, 24 h, no modulator (AID 1090).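 Note: basal condition with compound alone and no growth modifier present; test concentration not given here.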 The following applies: S. pombe 972 growth, higher = more signal, called active from +8 up or from −8 down.
The nature of assay [14]: S. cerevisiae growth modulation with rapamycin, primary screen, strain BY4716, OD600, 96 h (AID 1091). Note: test concentration not given here. As to conditions: higher = more signal, called active from +8 up or from −8 down.
For assay [15], the target named is Torsin-1A-interacting protein 2 (Homo sapiens) (UniProt Q8NFQ8). Description: LULL1 binders on small-molecule microarray, primary screen, cell lysate, human LULL1 lysate, 635/667 nm fluorescence (AID 1092).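 Note: probe is lysate of COS7 cells overexpressing human LULL1; score merges per-feature 667 nm fluorescence with signal-to-noise.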 The following applies: hLULL1 lysate binding, 635 nm fluorescence, higher = more signal.
Assay [16] can be described thus: E. coli growth modulation, two-sided OD650, primary screen, E. coli filamentation project, strain DRC41, 24 h (AID 1093).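 Note: MC1000 strain lacking acrAB efflux and sulA so SOS filamentation is blocked; test concentration not given here.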 The following applies: OD650, 24 h, higher = more signal, called active from +8 up or from −8 down.
A short description of assay [17]: small-molecule microarray binders of probe aLefty2, primary screen, biochemical, biotinylated probe, 635/667 nm fluorescence (AID 1094).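 Note: score merges spot fluorescence near 667 nm with spot signal-to-noise ratio.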 The following applies: higher = more signal.
The subject of assay [18] is Noggin (protein binding on small-molecule microarray). Description: Noggin binders on small-molecule microarray, primary screen, biochemical, 635/667 nm fluorescence (AID 1095).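 Note: score merges 667 nm feature fluorescence with signal to noise over triplicate slides.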 The following applies: 635 nm fluorescence, higher = more signal.
Assay [19] concerns the target Neurogenic locus notch homolog protein 3 (Homo sapiens) (UniProt Q9UM47). The experiment in a line: NOTCH3 binders on small-molecule microarray, primary screen, biochemical, 635/667 nm fluorescence (AID 1096). The following applies: NOTCH3 binding, 635 nm fluorescence, higher = more signal.
The nature of assay [20]: small-molecule microarray binders of probe aEGFR, primary screen, biochemical, biotinylated probe, 635/667 nm fluorescence (AID 1097).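 Note: probe is a biotinylated anti-EGFR antibody binding compounds printed on slides; score combines fluorescence near 667 nm and signal to noise of each spot.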 As to conditions: higher = more signal.

Pro-neuregulin-1, membrane-bound isoform (Homo sapiens), sequence (Q02297 whole entry, looked up, the tested form may be a part, canonical isoform): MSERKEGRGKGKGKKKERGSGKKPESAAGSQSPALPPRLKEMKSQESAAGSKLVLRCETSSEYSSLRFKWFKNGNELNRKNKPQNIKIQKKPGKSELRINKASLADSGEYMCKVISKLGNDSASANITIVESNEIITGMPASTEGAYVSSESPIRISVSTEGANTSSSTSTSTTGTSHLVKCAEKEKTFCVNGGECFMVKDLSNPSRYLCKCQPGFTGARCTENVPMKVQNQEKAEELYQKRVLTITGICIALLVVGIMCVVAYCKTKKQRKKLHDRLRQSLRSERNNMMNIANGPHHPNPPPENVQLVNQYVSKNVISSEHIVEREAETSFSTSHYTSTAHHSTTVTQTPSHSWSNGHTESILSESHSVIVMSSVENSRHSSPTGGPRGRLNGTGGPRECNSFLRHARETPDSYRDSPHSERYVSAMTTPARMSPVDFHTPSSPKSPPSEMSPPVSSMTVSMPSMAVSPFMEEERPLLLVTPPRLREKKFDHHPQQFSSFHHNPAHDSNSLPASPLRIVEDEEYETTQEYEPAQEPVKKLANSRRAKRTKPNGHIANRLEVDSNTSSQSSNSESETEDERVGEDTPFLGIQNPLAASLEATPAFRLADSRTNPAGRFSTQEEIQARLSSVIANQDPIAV
Neurogenic locus notch homolog protein 2 (Homo sapiens), sequence (Q04721 whole entry, looked up, canonical isoform): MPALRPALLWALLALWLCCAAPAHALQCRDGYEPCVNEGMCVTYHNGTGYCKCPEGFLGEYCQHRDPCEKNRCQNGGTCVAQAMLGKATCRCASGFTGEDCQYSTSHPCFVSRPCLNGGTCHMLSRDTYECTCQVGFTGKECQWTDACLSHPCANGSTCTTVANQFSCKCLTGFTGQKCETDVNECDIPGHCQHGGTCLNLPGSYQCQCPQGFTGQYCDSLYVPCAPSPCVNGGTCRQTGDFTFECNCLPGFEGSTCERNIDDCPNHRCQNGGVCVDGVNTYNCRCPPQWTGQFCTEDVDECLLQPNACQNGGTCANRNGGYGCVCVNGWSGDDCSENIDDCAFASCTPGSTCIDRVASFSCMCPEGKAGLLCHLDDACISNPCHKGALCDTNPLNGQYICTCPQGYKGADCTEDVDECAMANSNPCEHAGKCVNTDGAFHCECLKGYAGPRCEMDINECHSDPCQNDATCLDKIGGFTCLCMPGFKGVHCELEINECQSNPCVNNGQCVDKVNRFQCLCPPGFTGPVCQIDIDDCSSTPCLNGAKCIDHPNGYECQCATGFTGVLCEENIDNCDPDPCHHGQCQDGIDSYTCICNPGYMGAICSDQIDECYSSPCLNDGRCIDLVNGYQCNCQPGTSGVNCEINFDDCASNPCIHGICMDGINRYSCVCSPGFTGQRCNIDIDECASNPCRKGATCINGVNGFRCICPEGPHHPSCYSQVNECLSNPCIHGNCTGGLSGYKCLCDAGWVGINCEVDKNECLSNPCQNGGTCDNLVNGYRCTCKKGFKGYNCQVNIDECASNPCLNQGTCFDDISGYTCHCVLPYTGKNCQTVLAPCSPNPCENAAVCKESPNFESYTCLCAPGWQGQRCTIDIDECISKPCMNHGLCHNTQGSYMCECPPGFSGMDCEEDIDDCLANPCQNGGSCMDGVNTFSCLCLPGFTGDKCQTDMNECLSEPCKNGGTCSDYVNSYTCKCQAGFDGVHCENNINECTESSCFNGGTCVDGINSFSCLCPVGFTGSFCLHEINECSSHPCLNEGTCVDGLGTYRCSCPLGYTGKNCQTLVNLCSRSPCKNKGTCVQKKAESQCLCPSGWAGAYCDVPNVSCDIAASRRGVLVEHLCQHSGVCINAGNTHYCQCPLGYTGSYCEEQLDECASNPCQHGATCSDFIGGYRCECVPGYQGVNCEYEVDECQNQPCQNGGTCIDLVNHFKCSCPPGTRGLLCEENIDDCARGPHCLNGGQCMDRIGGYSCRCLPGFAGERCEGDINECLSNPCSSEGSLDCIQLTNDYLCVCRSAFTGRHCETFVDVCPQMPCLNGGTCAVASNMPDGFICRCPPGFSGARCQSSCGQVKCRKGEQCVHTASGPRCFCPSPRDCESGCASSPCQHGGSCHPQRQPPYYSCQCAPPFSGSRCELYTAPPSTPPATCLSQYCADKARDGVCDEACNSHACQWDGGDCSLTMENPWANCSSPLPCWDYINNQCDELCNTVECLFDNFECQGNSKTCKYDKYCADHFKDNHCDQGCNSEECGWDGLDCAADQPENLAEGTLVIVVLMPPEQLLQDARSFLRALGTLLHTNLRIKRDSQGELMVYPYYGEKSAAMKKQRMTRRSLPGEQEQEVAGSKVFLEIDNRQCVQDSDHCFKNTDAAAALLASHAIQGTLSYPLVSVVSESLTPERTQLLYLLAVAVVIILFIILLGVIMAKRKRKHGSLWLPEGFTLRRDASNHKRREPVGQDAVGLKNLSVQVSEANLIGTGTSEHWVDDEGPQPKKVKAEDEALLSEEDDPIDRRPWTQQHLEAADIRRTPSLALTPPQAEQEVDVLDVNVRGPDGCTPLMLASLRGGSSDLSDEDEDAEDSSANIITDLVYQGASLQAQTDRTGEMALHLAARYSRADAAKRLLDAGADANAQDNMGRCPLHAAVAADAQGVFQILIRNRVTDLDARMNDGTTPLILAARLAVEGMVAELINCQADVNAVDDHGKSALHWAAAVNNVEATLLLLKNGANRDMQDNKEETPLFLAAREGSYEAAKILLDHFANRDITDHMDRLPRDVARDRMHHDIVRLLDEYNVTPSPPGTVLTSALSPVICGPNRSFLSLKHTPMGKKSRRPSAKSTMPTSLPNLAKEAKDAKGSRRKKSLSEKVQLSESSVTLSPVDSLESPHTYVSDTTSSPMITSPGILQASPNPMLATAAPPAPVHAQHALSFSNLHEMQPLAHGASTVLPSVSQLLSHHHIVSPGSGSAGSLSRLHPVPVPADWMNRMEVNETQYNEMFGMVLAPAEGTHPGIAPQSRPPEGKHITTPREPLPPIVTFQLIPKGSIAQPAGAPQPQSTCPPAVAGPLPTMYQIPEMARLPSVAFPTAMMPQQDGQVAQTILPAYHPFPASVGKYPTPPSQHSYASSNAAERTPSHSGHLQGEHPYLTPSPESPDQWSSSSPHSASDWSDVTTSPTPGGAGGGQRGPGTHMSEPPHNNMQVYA
Torsin-1A-interacting protein 2 (Homo sapiens), sequence (Q8NFQ8 whole entry, looked up): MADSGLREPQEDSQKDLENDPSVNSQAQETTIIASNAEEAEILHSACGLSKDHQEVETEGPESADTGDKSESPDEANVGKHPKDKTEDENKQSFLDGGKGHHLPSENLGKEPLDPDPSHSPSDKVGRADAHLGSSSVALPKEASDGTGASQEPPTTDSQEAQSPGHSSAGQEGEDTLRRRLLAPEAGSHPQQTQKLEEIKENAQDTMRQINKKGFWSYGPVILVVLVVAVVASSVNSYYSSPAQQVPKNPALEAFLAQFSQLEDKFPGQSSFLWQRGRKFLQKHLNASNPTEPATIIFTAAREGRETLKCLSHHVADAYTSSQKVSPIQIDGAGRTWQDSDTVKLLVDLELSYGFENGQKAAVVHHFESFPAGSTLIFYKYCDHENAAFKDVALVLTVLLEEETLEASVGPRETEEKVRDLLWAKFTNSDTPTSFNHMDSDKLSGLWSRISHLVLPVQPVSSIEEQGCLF

`CC(CCN1CCc2nc(-c3ccccc3)c(-c3ccccc3)cc2C1)=NOC(C)CN1CCCc2nc(C)c(C)cc21` (stereo not given): the composite z-score in assay [1] is -0.0304; in assay [2], 1.12; in [3], 0.0762; in assay [4] it was 0.681; in assay [5] it was 1.4; in [6] it was 0.72. Moreover, the composite z-score in [7] came to 1.08; in [9], 0.676; in [10], 0.316; in assay [11] it was 1.56; in [15], 2.22; in assay [17], 0.0704. The composite z-score in assay [18] is 0.582; in assay [19], 1.09; in assay [20] it was 0.0709. The z-score is 1.1 (inactive) in [8]; -1.4 (inactive) in assay [12]; -12.6 (active) in assay [13]; -3.45 (inactive) in assay [14]; 0.419 (inactive) in assay [16].
Regarding `C=C(C)C(=O)OC[C@H]1CN2[C@@H](CC[C@@H](C)[C@@H]2c2ccc(Br)cc2)C(=O)O1`, the composite z-score was -0.223 in assay [1]; 0.123 in [2]; -0.166 in [3]; 0.113 in assay [4]; -0.283 in assay [5]; 0.199 in assay [6]. Besides, the composite z-score is 0.0297 in assay [7]; -0.155 in assay [9]; -0.0618 in [10]; 0.164 in assay [11]; 0.162 in assay [15]; -0.166 in assay [17]. In addition, the composite z-score in assay [18] is 0.195; in assay [19], -0.775; in assay [20], -0.144. For the same compound, the z-score in assay [8] was 0.402 (inactive); in assay [12] it was 0.0739 (inactive); in assay [13], -3.38 (inactive); in assay [14], -0.424 (inactive); in [16] it was 0.436 (inactive).
For `CC(CCN1CCCCc2nc(C)c(C)cc21)=NO[C@@H](C)c1cc(-c2c(C)cc(C)cc2C)no1`, the composite z-score was -0.0105 in [1]; -0.454 in [2]; -0.232 in assay [3]; -0.33 in assay [4]; -1.93 in [5]; 0.0782 in assay [6]. Also, the composite z-score in assay [7] is -0.246; in [9] it was -0.689; in [10] it was -0.134; in assay [11], 0.0804; in assay [15] it was -0.745; in [17], -0.126. Besides, the composite z-score in assay [18] was -0.0547; in assay [19] it was -1.55; in assay [20], -0.343. Besides, the z-score in assay [8] is -1.49 (inactive); in [12], -1.73 (inactive); in assay [13], -10.2 (active); in [14], -0.199 (inactive); in assay [16], 0.486 (inactive).
Regarding `C[C@@H]1C=CCC(=O)OC[C@H](C)C(=O)N[C@@H](Cc2ccccc2)C(=O)OC1`, the composite z-score was -0.553 in [1]; 1.31 in assay [2]; -0.245 in assay [3]; 0.294 in assay [4]; 0.443 in [5]; -0.302 in assay [6]. The composite z-score in assay [7] is 0.422; in assay [9], 0.0347; in assay [10] it was 0.605; in [11] it was -0.431; in assay [15], 0.146; in [17], -0.192. Besides, the values for the composite z-score in assay [18], in assay [19] and in assay [20] were 0.79, -0.019 and -0.0513, respectively. For the same compound, the z-score in assay [8] was -0.514 (inactive); in assay [12], 0.214 (inactive); in assay [13] it was -1.06 (inactive); in assay [14], -0.0603 (inactive); in assay [16], -0.234 (inactive).
With `CON=C(C)CCN1CCCc2nc(C)c(C)cc21`, the composite z-score in [1] is -0.411; in assay [2] it was -0.205; in [3], -0.0266; in [4], 0.28; in assay [5] it was 0.512; in [6], 0.397. Also, the composite z-score in [7] was 0.908; in assay [9], 0.192; in assay [10], 0.12; in [11], 1.43; in assay [15], 1.92; in [17], -0.0179. In addition, the composite z-score in [18] worked out at 0.513; in assay [19], 0.632; in assay [20], 0.0376. The z-score was 0.885 (inactive) in assay [8]; -0.596 (inactive) in [12]; -0.837 (inactive) in assay [13]; 0.0921 (inactive) in assay [14]; 0.0129 (inactive) in assay [16].
With `CCOC(=O)[C@H](Cc1ccccc1)NC(=O)CCC1CC(OC(=O)NCCc2ccc(F)cc2)CC2(CCCC(COC(=O)NCc3cccc(C(F)(F)F)c3)O2)O1` (stereo not given in full), the composite z-score was -0.334 in assay [1]; 0.0606 in assay [2]; 0.0102 in [3]; 0.758 in assay [4]; 1.49 in assay [5]; 1.28 in assay [6]. Moreover, the composite z-score in assay [7] was 1.05; in assay [9], 0.332; in [10], -0.121; in [11] it was 1.45; in [15] it was 2.9; in [17], -0.0008. In addition, the composite z-score in [18] is 0.832; in assay [19] it was 1.11; in [20], 0.12. In addition, the z-score in assay [8] was -0.342 (inactive); in assay [12] it was 0.563 (inactive); in assay [13], 0.106 (inactive); in assay [14], 0.029 (inactive); in [16] it was 0.468 (inactive).
Consider `COc1ccc(O[C@H]2C=C[C@@H](C#Cc3ccccc3)O[C@@H]2CO)cc1`, for which the composite z-score in assay [1] was -0.213; in assay [2], 0.0018; in assay [3], -0.0206; in assay [4], 0.457; in assay [5], 0.339; in assay [6], 0.658. The composite z-score in assay [7] is 0.644; in [9], 0.137; in assay [10], -0.236; in [11], 0.718; in assay [15] it was 1.88; in assay [17] it was -0.248. The composite z-score in [18] was 1.15; in assay [19], 0.402; in assay [20], -0.125. In addition, the z-score is -1.37 (inactive) in [8]; -0.315 (inactive) in assay [12]; -20.4 (active) in assay [13]; -0.731 (inactive) in [14]; 1.3 (inactive) in [16].
As to `COc1ccc(OC[C@@H](CO)OC)cc1`, the composite z-score in [1] is -0.306; in assay [2], 0.415; in [3], -0.0512; in [4], 0.3; in [5] it was 0.0354; in assay [6], -0.156. For the same compound, the composite z-score is -0.0824 in [7]; 0.0746 in [9]; -0.0994 in assay [10]; -0.601 in [11]; -0.0777 in assay [15]; -0.185 in [17]. Further, the composite z-score in [18] is 0.802; in assay [19] it was -0.176; in assay [20], -0.0381. The z-score in assay [8] was 0.759 (inactive); in [12], -0.368 (inactive); in assay [13] it was -0.199 (inactive); in [14], -0.302 (inactive); in assay [16], 0.418 (inactive).
Take `CC#CCOCCC=C1c2ccccc2[C@@H](OC)[C@@H]1C`: the composite z-score in assay [1] is -0.35; in [2] it was 0.575; in assay [3] it was -0.143; in [4], 0.452; in [5], 0.105; in assay [6] it was -0.361. Also, the composite z-score was 0.244 in assay [7]; 0.359 in assay [9]; 0.154 in assay [10]; 0.513 in assay [11]; 0.127 in assay [15]; -0.0266 in assay [17]. In addition, the composite z-score in [18] amounted to 0.697; in assay [19], 0.153; in assay [20], 0.0579. The z-score in [8] was 0.181 (inactive); in assay [12] it was -0.0953 (inactive); in [13], -2.52 (inactive); in [14], -0.933 (inactive); in assay [16] it was 0.596 (inactive).
With `CCOC(=O)[C@H](Cc1ccccc1)NC(=O)CCC1CC(OC(=O)NCc2cccc3ccccc23)CC2(CCCC(COC(=O)NCc3ccc4c(c3)OCO4)O2)O1` (stereo not given in full), the composite z-score was -0.341 in [1]; -0.261 in assay [2]; -0.0391 in [3]; 0.694 in assay [4]; 0.305 in [5]; 0.188 in assay [6]. The composite z-score was 1.07 in assay [7]; 0.0918 in [9]; -0.134 in assay [10]; -0.0058 in assay [11]; 1.8 in assay [15]; -0.139 in assay [17]. Further, the values for the composite z-score in assay [18], in assay [19] and in assay [20] were 0.453, 0.227 and 0.104, respectively. For the same compound, the z-score in assay [8] is 1.4 (inactive); in [12], 0.549 (inactive); in assay [13], -0.02 (inactive); in assay [14], 0.743 (inactive); in [16], 0.951 (inactive).

The values above are taken from PubChem BioAssay.
